Each structure is given as a SMILES string. Inconclusive results are not listed. Active and inactive are the calls of the source. Calls come from the whole dose curve; as a rule, active = well fitted cell-killing curve with a large enough effect; inconclusive = small, poorly fitted or top-dose-only effect, or effect the other way; inactive = no such curve, though single readings can be large or run the other way.

For 17 compounds, Potency results are on record in PubChem BioAssay (NCATS).

Assay [1] in a line: Quantitative High-Throughput drug screen in 47 multiple myeloma cell lines against the NCATS MIPE library collection: VP6_DJ cell viability assay (AID 1919867). Note: nearly all actives have a fitted effect of over 40% in size. A digest of the protocol: (§1)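 Myeloma cells (500/well) treated with MIPE 4.0 compounds for 48 h at 37 °C, 5% CO2. Viability read as ATP via CellTiter-Glo luminescence after 5 min at RT; DMSO-only wells = 100%, media-only = 0% viability.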

Assay [2] in a line: Quantitative High-Throughput drug screen in 47 multiple myeloma cell lines against the NCATS MIPE library collection: UTMC2_PLB cell viability assay (AID 1919868). Note: nearly all actives have a fitted effect of over 55% in size. The settings on record: CellTiter-Glo ATP luminescence, 48 h; viability (% of DMSO control): at 45.8 µM (top of the series). The essentials:
as §1
A general note: Cellular ATP, detected with luciferase, serves as a proxy for viable cell number.

Assay [3] in a line: Quantitative High-Throughput drug screen in 47 multiple myeloma cell lines against the NCATS MIPE library collection: PE2_PLB cell viability assay (AID 1919869). Note: nearly all actives have a fitted effect of over 35% in size. A digest of the protocol:
as §1

The nature of assay [4]: Quantitative High-Throughput drug screen in 47 multiple myeloma cell lines against the NCATS MIPE library collection: PCM6_Riken cell viability assay (AID 1919870). Note: nearly all actives have a fitted effect of over 30% in size. The essentials:
as §1

A short description of assay [5]: Quantitative High-Throughput drug screen in 47 multiple myeloma cell lines against the NCATS MIPE library collection: RPMI8226_ATCC cell viability assay (AID 1919871). Note: nearly all actives have a fitted effect of over 30% in size. The essentials:
as §1

The nature of assay [6]: Quantitative High-Throughput drug screen in 47 multiple myeloma cell lines against the NCATS MIPE library collection: OPM2_DSMZ cell viability assay (AID 1919872). Note: nearly all actives have a fitted effect of over 30% in size. The essentials:
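Relative luminescence from CellTiter-Glo served as the viability signal, referenced to DMSO-treated (100%) and cell-free medium (0%) controls. Treatment lasted 48 hours at 37C with 500 cells per well.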

Assay [7] can be described thus: Quantitative High-Throughput drug screen in 47 multiple myeloma cell lines against the NCATS MIPE library collection: KMS28BM_JCRB cell viability assay (AID 1919874). Note: nearly all actives have a fitted effect of over 35% in size. A digest of the protocol: as §1
Assay [8] in a line: Quantitative High-Throughput drug screen in 47 multiple myeloma cell lines against the NCATS MIPE library collection: KMS11_JCRBsus cell viability assay (AID 1919873). Note: nearly all actives have a fitted effect of over 50% in size. A digest of the protocol:
as §1
Potency is the fitted concentration of half-maximal effect.

As for `CN(C)CC[C@H](CSc1ccccc1)Nc1ccc(S(=O)(=O)NC(=O)c2ccc(N3CCN(Cc4ccccc4-c4ccc(Cl)cc4)CC3)cc2)cc1[N+](=O)[O-]`, the Potency is 2.64 µM (active) in assay [1]; 1.18 µM (active) in assay [2]; 1.48 µM (active) in assay [3]; 0.0526 µM (active) in assay [4]; 4.18 µM (active) in assay [5]; 16.6 µM (active) in assay [6]. Further, in assay [7], the Potency was 1.87 µM (active).

Turning to `NC1(C(=O)N[C@@H](CCO)c2ccc(Cl)cc2)CCN(c2ncnc3[nH]ccc23)CC1`, the Potency in assay [1] was 0.235 µM (active); in assay [2], 0.235 µM (active); in assay [3], 5.9 µM (active); in assay [4] it was 5.26 µM (active); in assay [5], 6.62 µM (active); in assay [6] it was 13.2 µM (active). Also, the Potency in assay [7] was 0.372 µM (active).

On to `CCN(CCO)CCCOc1ccc2c(Nc3cc(CC(=O)Nc4cccc(F)c4)[nH]n3)ncnc2c1`, for which the Potency result in assay [1], in assay [3], in assay [4], in assay [5], in assay [6] and in assay [8] was “inactive” each time. The Potency is 0.0743 µM (active) in assay [2] and 0.0372 µM (active) in assay [7].

Take `Nc1ncnc2c1c(-c1cccc(OCc3ccccc3)c1)cn2C1CC(CN2CCC2)C1` (configuration not stated): the Potency in assay [1] was 1.66 µM (active); in assay [2], 0.166 µM (active); in assay [3], 6.62 µM (active); in assay [4], 26.4 µM (active); in assay [5], 5.26 µM (active); in assay [8], 2.96 µM (active). Also, in assay [7], the Potency was 2.96 µM (active).

Take `Cc1ccc(NC(=O)Nc2cc(C(F)(F)F)ccc2F)cc1Nc1ccc2c(c1)NC(=O)C2=Cc1ccc[nH]1`: the Potency was 5.26 µM (active) in assay [1], 8.33 µM (active) in assay [2], 4.18 µM (active) in assay [3] and 3.32 µM (active) in assay [4].

On to `Cc1cn([C@@H]2C[C@@H](O)[C@H](CO)O2)c(=O)[nH]c1=O`, for which the Potency result in assay [1], in assay [2], in assay [3], in assay [4], in assay [5] and in assay [6] was “inactive” throughout. In addition, the Potency entry in assay [8] and in assay [7] was “inactive” throughout.

As to `CC[C@H](CC#N)OC(=O)N[C@@H](C)c1cccc(NC(=O)Nc2ccc(-c3cnco3)c(OC)c2)c1`, the Potency is 1.32 µM (active) in assay [1]; 1.18 µM (active) in assay [2]; 4.18 µM (active) in assay [3]; 1.32 µM (active) in assay [4]; 2.64 µM (active) in assay [5]; 0.372 µM (active) in assay [8]. Also, the Potency in assay [7] was 2.09 µM (active).

Consider `CN(C)S(=O)(=O)c1ccc2c(c1)C(=Cc1cc3c([nH]1)CCCC3)C(=O)N2`, for which the Potency is 2.64 µM (active) in assay [1], 3.32 µM (active) in assay [2], 3.72 µM (active) in assay [3] and 7.43 µM (active) in assay [5].

For the compound `Cc1ccccc1-n1c(Cn2nc(-c3cccc(O)c3)c3c(N)ncnc32)nc2cccc(C)c2c1=O`, the Potency is 1.05 µM (active) in assay [1]; 4.18 µM (active) in assay [2]; 2.35 µM (active) in assay [3]; 5.9 µM (active) in assay [4]; 13.2 µM (active) in assay [5]; 8.33 µM (active) in assay [6]. The Potency in assay [8] is 6.62 µM (active).

On to `O=C(CC12CC3CC(CC(C3)C1)C2)Nc1cccc2nc(NCCNCCO)ccc12`, for which the Potency in assay [1] is 4.69 µM (active); in assay [2] it was 3.32 µM (active); in assay [3], 7.43 µM (active); in assay [4], 7.43 µM (active); in assay [7] it was 23.5 µM (active).

For `Nc1nc(Cl)nc2c1ncn2[C@@H]1O[C@H](CO)[C@@H](O)[C@H]1F`, the Potency is 0.187 µM (active) in assay [1], 0.332 µM (active) in assay [2], 0.418 µM (active) in assay [3] and 2.35 µM (active) in assay [5].

In the case of `CC(C)CNc1ccnc(NCc2csc(-c3ccccc3)n2)n1`, the Potency in assay [1] was 5.26 µM (active); in assay [2], 10.5 µM (active); in assay [3] it was 18.7 µM (active); in assay [4], 14.8 µM (active); in assay [8] it was 13.2 µM (active); in assay [7], 16.6 µM (active).

Regarding `CCN(CC)CCCCNc1nc2cc(Cl)c(Cl)cc2nc1-c1ccc(-c2cccs2)s1`, the Potency was 8.33 µM (active) in assay [1]; 9.35 µM (active) in assay [2]; 9.35 µM (active) in assay [3]; 8.33 µM (active) in assay [4]; 10.5 µM (active) in assay [5]; 10.5 µM (active) in assay [6]. Also, the Potency in assay [8] was 8.33 µM (active); in assay [7] it was 7.43 µM (active).

For `CCCCCOC(=O)Nc1nc(=O)n([C@@H]2O[C@H](C)[C@@H](O)C2O)cc1F` (some centres not stated), the Potency in assay [1] was 2.64 µM (active). In addition, the Potency entry in assay [2], in assay [3], in assay [4], in assay [5] and in assay [6] was “inactive” each time.

On to `Cc1cccc(-c2[nH]c(C(C)(C)C)nc2-c2ccc3c(c2)OCO3)n1`, for which the Potency is 0.743 µM (active) in assay [1]; 0.743 µM (active) in assay [2]; 1.18 µM (active) in assay [3]; 0.833 µM (active) in assay [4]; 16.6 µM (active) in assay [5]; 16.6 µM (active) in assay [8]. Besides, the Potency in assay [7] is 16.6 µM (active).

Regarding `CC1=C(CC(=O)O)c2cc(F)ccc2C1=Cc1ccc(S(C)=O)cc1` (configuration not stated), the Potency in assay [1] was 7.43 µM (active); in assay [2], 18.7 µM (active); in assay [3], 20.9 µM (active); in assay [8], 3.72 µM (active); in assay [7], 9.35 µM (active). The Potency entry in assay [5] and in assay [6] was “inactive” in each case.

For `Cc1c(-c2cccc3c(CCCOc4cccc5ccccc45)c(C(=O)O)n(Cc4cccnc4)c23)c(COc2ccc(N3CCN([S+](=O)([O-])N(C)C)CC3)cc2)nn1C`, the Potency is 8.33 µM (active) in assay [1], 20.9 µM (active) in assay [2], 18.7 µM (active) in assay [3] and 16.6 µM (active) in assay [6]. Besides, the Potency entry in assay [4] was “inactive”.
